PGE2 EP2 inh – EP2 receptor (human) inhibition. inhibition, % at 25 µM. AID 1422. hit rate 0.52% among 260,000. P43116. C6 glioma cells expressing human EP2, cAMP TR-FRET; cells stimulated with saturating PGE2;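 active = percent inhibition above 40 after rounding to a whole number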;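 also: rat C6 glioma host cells with rolipram phosphodiesterase inhibitor present; the protocol text gives 20 µM as final concentration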
EP2 modulator – EP2 receptor (human) modulation; P43116; EP2-expressing cells, cAMP HTRF FRET, PGE2 co-stimulation; induction, % at 25 µM; hit rate 0.83% among 260,000; AID 940;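 active = compounds whose cAMP rise, as percent of the full-agonist control response, exceeds 60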;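 also: rat C6 glioma line stably carrying human EP2 under a CMV promoter; the protocol text gives 20 µM as final concentration; 100% = response of wells given 1 µM PGE2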
Hck-Nef inh – human Hck-Nef kinase inhibition; P08631; Recombinant Hck-YEEI plus Nef, Z-Lyte FRET kinase assay; inhibition, % at 20 µM; hit rate 0.68% among 220,000; AID 463187;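 active = Hck-Nef kinase inhibition above about 50%, limit read from the data; inactive = inhibition below that limit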;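 also: 0% = DMSO with Hck plus Nef and 100% = Hck alone without Nef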
Arbovirus anti – arbovirus infection inhibition; arbovirus infection cell-based antiviral screen; inhibition, % at 10 µM; hit rate 0.37% among 200,000; AID 1251; in the data active = inhibition above about 30%
p97 inhibitor – human p97 ATPase inhibition | hit rate 0.42% among 220,000 | inhibition, % at 8 µM | recombinant p97 ATPase, Kinase-Glo ATP luminescence, 3 h | AID 1481; in the data active = inhibition above about 15%;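 also: 0% = DMSO vehicle and 100% = wells lacking enzyme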
* hit, by the source's call; x = no result given; ! = not confirmed by another sample. An excerpt weighted towards active compounds, which were near 2.4% of everything screened.

SMILES | PGE2 EP2 inh | EP2 modulator | Hck-Nef inh | Arbovirus anti | p97 inhibitor
O=C(c1ccc(Cl)cc1)N1CCn2c1nc1ccccc12 | 97.1* | -13.6 | -71.4 | 5.7 | -4.8
CCN(CC)S(=O)(=O)c1cc(C)c(C)cc1Br | 19.9 | 18.0 | 0.3 | -6.6 | 1.8
Cc1[nH]nc2c1C(c1ccc(OCC(=O)N3CCOCC3)cc1)C(C#N)=C(N)O2 (stereo unspecified) | 14.6 | -20.6 | x | x | x
O=C1NC(=O)/C(=C\c2ccc(Oc3ccc([N+](=O)[O-])cn3)cc2)S1 | 7.7 | -74.0 | -15.7 | 32.9* | 6.3
CSc1ncc(CN2CCC(O)(c3ccc(C(F)(F)F)cc3)CC2)cn1 | 9.8 | -33.3 | x | x | x
CCOC(=O)c1cc2c(=O)n3cccc(C)c3nc2n(CCOC)c1=NC(C)=O | 9.7 | 20.4 | 87.0* | x | 3.0
CCC(CN1CCN(C)CC1)NC(=O)Cc1sc(C)nc1-c1ccc(C)cc1C (stereo unspecified) | 10.0 | -52.0 | x | x | x
O=C1/C(=C\c2ccco2)NC(=S)N1c1ccccc1 | 8.8 | -13.1 | 52.7* | 3.5 | 5.6
Cc1cc(F)ccc1NC(=O)CSc1nc(-c2cccs2)cc(C(F)(F)F)n1 | 14.5 | -145.8 | x | x | x
Cc1cccc(OCC(=O)Nc2ccccc2N2CCCCC2)c1 | 3.0 | 52.2 | 5.3 | -24.9 | 2.8
CS(=O)(=O)N1CCN(c2ccccc2NC(=O)c2cccs2)CC1 | 8.3 | 14.4 | 6.2 | 9.3 | 4.1
CCC(=O)Nc1cccc(NC(=O)c2ccc([N+](=O)[O-])o2)c1 | 97.7* | -101.0 | x | x | x
Cc1nnc(-c2ccc(Cl)cc2)nc1NCCN(C)C | 5.1 | -27.7 | 10.2 | 5.8 | -4.1
Cc1cc(N(CC(=O)N2CCOCC2)S(C)(=O)=O)ccc1Br | 2.8 | -22.3 | x | x | x
COc1ccc(S(=O)(=O)N(CCc2ccccc2C)Cc2cc3cc(OC)ccc3[nH]c2=O)cc1 | 7.4 | 34.7 | x | x | x
Oc1ccccc1CNCCCNCc1ccccc1O | 3.4 | -32.7 | 1.0 | 44.3* | -2.9
C/C(C/C(C)=C1/SC(=S)NC1=O)=C1\SC(=S)NC1=O | 12.0 | -24.1 | 74.5* | 32.7* | 13.3
O=c1[nH]c(=S)n(-c2ccccc2F)c(O)c1/C=C1\C=Nc2ccccc21 | 116.2* | -99.0 | x | x | x
CCOC(=O)Cn1nnnc1CN(Cc1ccccc1)Cc1cc2c(C)cc(C)cc2[nH]c1=O | 14.9 | 65.0* | x | x | x
CC(C)c1ccc2nc(SCC(=O)Nc3ccccc3C(F)(F)F)c(C#N)cc2c1 | 12.4 | -5.9 | x | x | x
CCOc1ccc2[nH]c(=O)c(CN(CC3CCCO3)C(=S)NC3CCCCC3)cc2c1 (stereo unspecified) | 12.7 | 69.8* | x | x | x
O=C(CN1C(=O)NC2(CCCC2)C1=O)Nc1ccc(S(=O)(=O)N2CCOCC2)cc1 | 4.1 | 60.6* | 10.7 | 13.0 | -3.1
O=C(COc1ccccc1[N+](=O)[O-])N/N=C/c1ccc(O)c([N+](=O)[O-])c1 | 11.4 | 6.9 | 6.7 | -21.1 | 7.9
Nc1ncnc2nc(-c3ccc(C[P+](c4ccccc4)(c4ccccc4)c4ccccc4)cc3)[nH]c12 | 40.5* | 25.3 | x | x | x
Cc1cc(=O)n2[nH]c(N)c(N=Nc3ccccc3)c2n1 | 2.4 | 8.4 | 3.0 | -10.2 | 3.1
SMILES | PGE2 EP2 inh | EP2 modulator | Hck-Nef inh | Arbovirus anti | p97 inhibitor
Cc1ccc2[nH]c(=O)c(CN(Cc3cccs3)Cc3nnnn3C3CCCC3)cc2c1 | 14.9 | 75.1* | x | x | x
O=C(/C=C/c1ccc(Br)o1)c1ccc(Br)cc1 | 13.0 | 23.3 | x | x | x
O=C(Nn1c(SCc2cccc([N+](=O)[O-])c2)nc2ccccc2c1=O)c1ccccc1 | 5.3 | 25.4 | 3.4 | 39.0* | -2.4
COc1ccc(C(=O)NC(=S)Nc2ccc(S(=O)(=O)Nc3nccs3)cc2)cc1OC | 43.4* | -137.8 | x | x | x
COCCNc1cc(C)nc2c3c(C)cc(C)nc3nn12 | 7.2 | 28.1 | 57.1* | 6.8 | -0.5
CCOC(=O)CSc1nnc2c(n1)[nH]c1ccc(CC)cc12 | 6.7 | 21.6 | x | x | x
Cc1ccc(CN(Cc2ccc3c(c2)n(C)c(=O)n3C)CC2CCCO2)o1 (stereo unspecified) | 6.7 | 18.3 | x | x | x
Nc1nc2c(c(=O)[nH]1)N[C@H](CCNc1ccc(C(=O)O)cc1)CN2 | 48.6* | 29.2 | x | x | x
CCN(CC)CC[n+]1ccc2c(C)c3[nH]c4ccc(O)cc4c3c(C)c2c1 | 43.6* | 7.2 | x | x | x
COc1ccccc1C1(NC(=O)CCn2cnc3ccccc32)CCCC1 | x | -12.5 | x | x | x
Cc1nnc(NCc2ccccc2)c2ccccc12 | 10.0 | -36.0 | x | x | x
CCOc1ccc2nc(NC(=O)c3cccc(-c4cc5ccccc5oc4=O)c3)sc2c1 | 4.6 | 16.8 | 42.6 | -32.9 | -3.4
CC1=NOC2(C1)N(C)c1ccccc1C2(C)C (stereo unspecified) | 2.6 | -7.1 | -2.0 | 3.1 | 0.6
CC1(C(=O)Nc2ccc(Cl)cc2)Cc2ccccc2C(=O)O1 (stereo unspecified) | 19.9 | -58.1 | x | x | x
Cc1ccc(C2(C(=O)N[C@H](Cn3nc(-c4cccs4)ccc3=O)C(C)C)CC2)cc1 | 5.2 | 75.6* | x | x | x
Cc1cc(Cl)nc2ccc(Cc3ccc4nc(Cl)cc(C)c4c3)cc12 | 41.6*! | -12.7 | 28.6 | x | -0.4
CCCC(=O)Nc1cccc(NC(=O)c2ccc([N+](=O)[O-])o2)c1 | 41.7* | -99.8 | x | x | x
Cc1ccc2[nH]c(=O)c(CN(Cc3ccc(F)cc3)Cc3nnnn3C3CCCC3)cc2c1 | 19.3 | 63.1* | x | x | x
N#Cc1cn(Cc2ccc(Cl)cc2)c2ccccc12 | 15.4 | 67.3* | x | x | x
CCCc1cc(=O)oc2c(CN3CCCC3)c(O)ccc12 | 28.4 | -4.9 | 93.3* | 2.4 | -0.1
CC(C)NC(=O)c1cc(-c2ccc(Br)cc2)on1 | 7.9 | -8.8 | 1.0 | -2.9 | 2.6
C=CCn1c(CNC(=O)c2ccc(OC)c(OC)c2)n[nH]c1=S | 9.5 | -13.1 | x | x | x
CCc1nc2sc3c(c2c2nnc(SCC(=O)Nc4c(C)cccc4C)n12)CCCC3 | 5.0 | 19.3 | x | x | x
Cn1c(=O)n(C)c2cc(CN(CCN3CCOCC3)Cc3cccnc3)ccc21 | 5.8 | -5.5 | x | x | x
CCOC(=O)CSc1nnc(-c2ccc(OC)c(OC)c2)o1 | 16.3 | -29.4 | x | x | x
COC(=O)/C(=C/c1c[nH]c2ccccc12)[N+](=O)[O-] | 140.6* | -48.3 | 0.3 | 5.7 | 7.1
COc1cc(NC(=O)Cn2nc(-c3ccc(C)o3)cc(N)c2=O)cc(OC)c1 | -2.0 | -110.9 | x | x | x
CCOC(=O)c1ccc(N2C(=O)C=CC2=O)cc1 | 110.8* | -38.5 | -4.9 | 0.5 | 4.4
Cc1ccc(CN2C(=O)N/C(=C/c3ccc(-c4ccc(C(=O)O)cc4)o3)C2=O)cc1 | 8.7 | -8.9 | 89.3* | x | -2.8
Cc1c(Cc2ccccc2)c(=O)oc2cc(O)ccc12 | 9.7 | 25.1 | 138.9* | x | 6.3

Source: PubChem
